# Hits are enriched below; roughly 1.3% of the tested compounds scored in any of these assays.
# Sa RN4220 lethal: kills Staphylococcus aureus RN4220. inhibition, % (test concentration not listed). S. aureus RN4220 growth, OD600, 16 h. AID 1259311. 0.33% of 330,000 active; in the data active = inhibition above about 85%;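 note: plate controls were untreated cells for no effect and reference antibiotic for full effect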
# PfHsp40 rescue: compounds rescuing yeast from Plasmodium falciparum HSP40 toxicity | growth rescue, % at 12.5 µM | 0.68% of 340,000 active | S. cerevisiae expressing PfHsp40, growth rescue, ATP luminescence; in the data active = growth rescue above about 28%, passing the limit was not always enough;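 note: yeast W303a lacking pdr1 and pdr3 grown in galactose medium; growth measured after three days at 30 °C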
# ugtP null kill: kills S. aureus RN4220 lacking UgtP; S. aureus RN4220 ugtP deletion, OD600 growth, 16 h; growth inhibition, % (concentration not given with the values); 0.54% of 330,000 active; in the data active = growth inhibition above about 68%;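 note: plate controls were untreated wells for no effect and antibiotic for full effect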
# BJeLR viability: kills HRASV12-expressing BJeLR cells | 0.17% of 300,000 active | BJeLR (HRASV12) viability, CellTiter-Glo ATP luminescence, 48 h | AID 1554 | inhibition, % (concentration not given with the values); in the data active = inhibition above about 50%
# SARS 3CLpro inh-1: SARS-CoV 3CLpro protease inhibition. recombinant SARS-CoV 3CLpro, quenched FRET peptide cleavage. inhibition, % at 6 µM. 0.14% of 290,000 active. AID 1706; in the data active = inhibition above about 12%
# SARS 3CLpro inh-2: confirmation of SARS coronavirus 3C-like protease inhibitors; inhibition, % at 6 µM; QFRET protease activity assay, 3CLpro; shares compounds with SARS 3CLpro inh-1; 36% of 380 active; in the data active = inhibition above about 13%
# Active calls of the source: *; · = not tested or not shown.
SMILES,Sa RN4220 lethal,PfHsp40 rescue,ugtP null kill,BJeLR viability,SARS 3CLpro inh-1,SARS 3CLpro inh-2
Cc1cccc(N=Cc2[nH]c3ccc(Br)c(Cl)c3c2O)c1,35,1,100*,·,-3,·
C=CCc1c(C)nc2c(C)cccc2c1SC(=N)N,·,0,·,-9,16*,1
N#CCC(=O)N/N=C/c1c(-c2ccccc2)n(-c2ccccc2)c2ccccc12,·,3,·,-2,22*,23*
CC(=O)c1c(OC(=O)c2ccco2)c2ccccc2n1C,-13,1,-4,2,13*,16*
Cc1ccc(SCCC(=O)N2CCOCC2)cc1,3,0,8,-6,-1,·
CCOC(=O)c1c(-c2ccc(F)cc2)csc1NC(=O)c1c(-c2ccccc2)noc1C,·,32*,·,6,0,·
Cc1ccc(-c2cc(NC(=O)c3ccccc3[N+](=O)[O-])n[nH]2)cc1,1,1,0,2,16*,14*
CCOC(=O)C1Oc2ccccc2C(c2ccoc2)=C1C(=O)OC (stereo unspecified),0,0,-5,·,·,·
Cc1ccc(C(=O)n2cnc3ccccc32)cc1C,-1,1,-7,-4,19*,26*
CC(=O)c1c(OC(=O)c2ccc(C)cc2)c2ccccc2n1C,0,1,74,0,9,·
COc1ccc(N(C(=O)c2ccncc2)S(=O)(=O)c2ccc(Cl)cc2)cc1,1,141*,-1,2,0,·
CC(C)[C@H](NC(=O)C1CCN(S(=O)(=O)c2ccc(F)cc2)CC1)C(=O)N1CCCCCC1,1,0,0,9,0,·
NNC(=O)CN1C(c2ccccc2)=Nc2ccc(Br)cc2C1c1ccccc1 (stereo unspecified),3,0,7,1,13*,-3
COc1ccc(C2=NS(=O)(=O)N(C)C(C(=O)NC3CCCCC3)=C2)cc1,-3,1,7,5,-5,·
Cc1ccc(NC(=O)CCC(=O)NNC(=O)C(c2ccccc2)c2ccccc2)c(C)c1,2,0,9,2,14*,0
O=C(CCOc1ccccc1)Nc1nnc(-c2ccc3c(c2)OCCO3)o1,0,-2,-3,3,7,·
O=C(Oc1cccnc1)c1ccc(Cl)cc1,1,1,-3,2,24*,34*
c1ccc(CNCCc2c[nH]c3ccccc23)cc1,3,-1,-3,1,-2,·
O=C(N[C@@H](Cc1ccc(Br)cc1)C(=O)O)OCC1c2ccccc2-c2ccccc21,·,0,·,10,12*,8
O=C(c1ccncc1)N1CCN(c2ccc(F)cc2)CC1,0,0,4,0,4,·
S=C(NCc1ccco1)Nc1ccc(Cl)c(Cl)c1,-6,36*,-19,-2,5,·
COc1ccc(C2C(O)C(c3c[nH]c4ccccc34)=NN2C(=O)CCl)cc1 (stereo unspecified),45,0,15,100*,61*,78*
Cc1cccc(C)c1OCC(=O)NNC(=O)CNC(=O)c1ccc(OC(F)F)cc1,0,-2,2,·,·,·
CCn1nc(NS(=O)(=O)c2ccc([N+](=O)[O-])cc2)c2cc3cccc(C)c3nc21,·,0,·,-1,12*,5
O=C(Nc1ccccc1O)C(c1ccccc1)c1ccccc1,-1,-1,14,11,1,·
SMILES,Sa RN4220 lethal,PfHsp40 rescue,ugtP null kill,BJeLR viability,SARS 3CLpro inh-1,SARS 3CLpro inh-2
Cn1ncc(C#N)c1/N=C/N(Cc1ccccc1)Cc1ccccc1,·,0,·,-6,0,·
O=C(O)/C(=C\c1cccc(OCc2ccccc2)c1)c1ccc(F)cc1,17,2,-13,1,16*,6
CNc1oc(-c2ccc(Cl)cc2)nc1P(=O)(c1ccccc1)c1ccccc1,3,0,0,-6,13*,-1
O=C(COc1ccc(S(=O)(=O)N2CCCCC2)cc1)Nc1ccccc1F,1,2,2,7,12*,-6
Cc1cc2c(cc(C(=O)NCCCN3CCOCC3)n2Cc2ccc(Cl)cc2)o1,5,0,5,4,1,·
O=c1c2cc(-c3ccccc3)sc2ncn1N=Cc1ccco1,-8,·,-17,·,·,·
CCCCCCCC(=O)NNC(=O)Cc1ccccc1,1,0,-2,-3,0,·

# Screening results as filed in PubChem.
